An excerpt weighted towards active compounds, which were near 19% of everything screened.
TDP1 cell noCPT = qHTS for Inhibitors of human tyrosyl-DNA phosphodiesterase 1 (TDP1): qHTS in cells in absence of CPT; AID 686978, 2013; 420,000 tested, 15% active; Potency, µM (series often up to 46.2 µM), for the others: top-dose activity change, negative = growth inhibition, hits mostly inhibitors; DT40 Tdp1-/- hTDP1 cells, no CPT, ATP luminescence, 48 h; also: potency is read from the fitted curve at half-maximal effect; nearly all actives have a fitted effect of over 55% in size
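Compound effects on proliferation are scored in DT40 Tdp1-/-;hTDP1 cells in the absence of CPT. ATP levels (CellTiter-Glo luminescence) are recorded after a ≥48 hr, 37 °C incubation.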
TDP1 cell CPT = growth inhibition of DT40 Tdp1-/-;hTDP1 cells with camptothecin (screen for TDP1 inhibitors) | 420,000 tested, 12% active | AID 686979 | chicken DT40 Tdp1-/-;hTDP1 cells + 20 nM CPT, ATP luminescence, 48 h | Potency, µM (top dose mostly 46.2 µM), for inactives: at the top dose activity change, negative = growth inhibition, hits mostly inhibitors; also: potency is read from the fitted curve at half-maximal effect; nearly all actives have a fitted effect of over 55% in size
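Cell growth measured by CellTiter-Glo luminescence after a minimum 48 h, 37 C compound exposure with 20 nM CPT in Tdp1-knockout DT40 cells stably expressing hTDP1, seeded 400/well; qHTS titration format.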
ELG1 repair inh = ELG1-dependent DNA repair inhibition | HEK293T ELG1-luciferase reporter, luminescence, 16 h; DNA damage induced by 5-fluorouridine | Potency, µM (highest dose often 46.1 µM), for inactives: at the highest dose activity change, negative = inhibition, usual class: inhibitors | 330,000 tested, 2.3% active | AID 504467; also: potency is read from the fitted curve at half-maximal effect; nearly all actives have a fitted effect of over 55% in size
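Step one: seed 2,000 cells per well. Step two: pin-transfer compound or DMSO alongside 5-fluorouridine. Step three: incubate 16 hr, 37 °C, 5% CO2. Step four: add ONE-Glo, wait 30 min, read luminescence.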
TDP1 block = TDP1 (human) enzyme inhibition | AID 485290 | 350,000 tested, 0.28% active | recombinant TDP1, AlphaScreen DNA substrate cleavage | Potency, µM (series often up to 130 µM), inactives show at the highest dose activity change, negative = inhibition, hits mostly inhibitors; also: potency is read from the fitted curve at half-maximal effect; nearly all actives have a fitted effect of over 40% in size
Target sequence (Q9NUW8 whole entry, looked up): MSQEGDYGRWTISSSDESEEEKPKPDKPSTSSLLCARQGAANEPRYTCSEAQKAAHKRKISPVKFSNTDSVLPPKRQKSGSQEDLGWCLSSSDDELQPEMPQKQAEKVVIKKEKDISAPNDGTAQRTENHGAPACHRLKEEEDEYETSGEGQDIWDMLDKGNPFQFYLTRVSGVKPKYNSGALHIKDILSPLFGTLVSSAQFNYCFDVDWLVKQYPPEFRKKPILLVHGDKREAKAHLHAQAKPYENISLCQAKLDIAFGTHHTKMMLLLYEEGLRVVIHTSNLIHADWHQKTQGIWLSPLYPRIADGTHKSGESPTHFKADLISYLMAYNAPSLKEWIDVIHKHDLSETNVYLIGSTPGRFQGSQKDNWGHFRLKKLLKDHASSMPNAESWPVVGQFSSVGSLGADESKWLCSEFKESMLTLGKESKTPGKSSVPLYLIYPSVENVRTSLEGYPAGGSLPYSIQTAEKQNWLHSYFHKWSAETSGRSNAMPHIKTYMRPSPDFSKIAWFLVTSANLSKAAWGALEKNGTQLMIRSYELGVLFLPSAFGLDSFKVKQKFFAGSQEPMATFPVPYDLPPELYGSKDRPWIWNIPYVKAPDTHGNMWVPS
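Enzyme-compound mixtures sat 15 min at room temperature, followed by a 5 min reaction with 15 nM final substrate and 10 min with AlphaScreen beads. Recombinant human Tdp1 was used at 1 nM final.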
IL-1B inflam inh = inflammasome signaling inhibition, IL-1 beta readout. 360,000 tested, 4.7% active. THP-1 LPS/ATP IL-1B secretion, AlphaLISA, 16 h; active compounds read low. activity change, % at 57.5 µM; in the data active = activity change below about -50%; inconclusive = mostly about -30% to -49%
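Secreted IL-1B measured by AlphaLISA bead assay after 16 h compound exposure of THP-1 cells; compounds (final up to 57.5 uM) added 1 h before LPS (250 ng/mL) and ATP (1.25 mM) stimulation; lower signal means less secretion.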
Giardia killer = kills Giardia lamblia | 340,000 tested, 0.15% active | AID 540267 | activity change, % at 7.66 µM, hits read low | Giardia lamblia trophozoite viability; in the data active = activity change below about -80%; inconclusive = between about -30% and that limit;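 also: parasites exposed to compound for two days anaerobically before the ATP read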
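Trophozoite viability was measured as ATP-dependent luminescence, read 15-30 min after reagent addition. Before that, parasites at 100 cells/well were exposed to compounds for 48 h, anaerobically, at 37 deg C.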
* = called active by the depositor; ? = inconclusive; . = no result shown; [ ] = remark or other dose. Unless noted, calls follow the shape of the dose curve; as a rule, active = well fitted curve in the direction sought with a large enough effect; inconclusive = small, poorly fitted or top-dose-only effect, or another doubt; inactive = no such curve, though single readings can be large; an effect the other way counts as inactive or inconclusive. % is scaled to controls: 0 for no effect and ±100 for the full control effect.

SMILES | TDP1 cell noCPT | TDP1 cell CPT | ELG1 repair inh | TDP1 block | IL-1B inflam inh | Giardia killer
COc1cccc(-n2nnnc2SCC(=O)Nc2ccc(NC(C)=O)cc2)c1 | 23µM* | ? | 16% | . | 6 | 6
Cc1cccc(N2CCN(C(=O)c3cn(C4CCCCC4)c(=O)c4c3c3ccccc3n4C)CC2)c1C | 16µM* | ? | . | 2% | . | .
CCCCNc1nc(C#N)nc(Nc2ccccc2)n1 | . | . | . | 6% | . | .
CCOC(=O)c1ccc(NC(=O)c2cccc(S(=O)(=O)N3CCOCC3)c2)cc1 | 12µM* | ? | 23µM* | 2% | -25 | 1
COc1ccccc1CNC(=O)c1cnn2c(C)c(Cc3ccc(F)cc3)c(C)nc12 | 6.5µM* | 5.8µM* | . | 3% | . | .
NC(=S)N/N=C/c1coc2ccc(Cl)cc2c1=O | -20% | 4% | -17% | 0% | 10 | 5
C#CCN(C[C@@H]1[C@@H](OC(=O)NCc2ccc(OC)c(OC)c2)[C@@H](OC(=O)NCc2ccc(OC)c(OC)c2)Cn2c(=O)ccc(=O)n21)S(=O)(=O)c1ccc(C)cc1 | 15µM* | 16µM* | . | . | -106* | .
CCOc1ccc(-n2cc(-c3ccccc3)c3c(=S)nc[nH]c32)cc1 | ? | 15µM* | 17% | 10% | 9 | 13
CCOC(=O)C1CCN(Cc2ccc(O)c3ncccc23)CC1 | 3.7µM* | 4.6µM* | ? | 8% | 13 | -22
CCOc1ccc(NC(=O)Cn2nnc(-c3ccccc3NC(=O)c3cccs3)n2)cc1 | ? | ? | -14% | 1% | 42 | -2
C(=N\Nc1nc(-c2ccccc2)cs1)/c1cccnc1 | ? | 13µM* | ? | 5% | -21 | 1
Cc1ccc(C(=O)Nc2ccc(Br)cc2)cc1S(=O)(=O)NCc1ccccc1 | ? | ? | . | -1%[12.3 µM] | . | .
COc1ccc(-n2nc(C(=O)N3CCCCC3)c3c4ccccc4n(C)c3c2=O)cc1Cl | 16µM* | 4.1µM* | . | 2% | . | .
Cc1ccc(NC(=O)Cn2c(=O)ccc3cc(S(=O)(=O)N4CCC(C)CC4)ccc32)cc1C | -60% | ? | . | 7% | . | .
O=C1CN(C(=O)/C=C/c2ccccc2)CCN1 | 2% | 2% | 11% | . | -5 | -8
CC(=O)Nc1cc(C(=O)NCCN2CCN(Cc3ccccc3)CC2)ccc1Sc1ccc(C)cc1 | -6% | 2% | ? | 0% | -22 | 6
CCCN(CCC)Cc1cc(=O)oc2ccc3ccccc3c12 | ? | ? | . | . | 16 | .
Cc1cnc2c(C)ccc(C)c2c1/C=C/c1ccc(N(C)C)cc1 | 16µM* | ? | . | . | . | .
COc1ccc(-c2cc(C(=O)N3CCCCC3)c3ccccc3n2)cc1OC | -50% | ? | ? | 0% | -69* | 15
CC(/C=N/NC(=O)Cn1cnc2c1c(=O)n(C)c(=O)n2C)=C\c1ccccc1 | ? | -12% | 0% | 0% | 2 | 0
COc1ccc(CCNC(=O)c2[nH]c(C)c(C(C)=O)c2C)cc1 | -17% | -16% | -17% | 2% | -16 | 13
O=C(Nc1cccc(Cl)c1)Nc1nnc([C@H]2C[C@H](O)[C@@H](CO)O2)s1 | ? | -5% | . | . | 11 | .
CN1CCC(NCCC(c2ccc(F)cc2)c2ccc(Cl)cc2)CC1 (stereo unspecified) | 5.8µM* | 5.8µM* | ? | . | -103* | 2
CC(=O)NCCNC(=O)c1ccc(-n2c(C)ccc2C)cc1 | -29% | -16% | ? | 0% | -76* | -14
COc1ccccc1CNC(=O)[C@@H]1CCCN1S(=O)(=O)c1ccccc1F | -6% | 8% | 1% | 9% | 4 | -23
